Experimental data reported in PubChem BioAssay AID504397 (Broad Institute, 2011).
Entries with a potency or affinity are not part of this list. Calls of active or inactive are those of the source. How the calls were made is not given here.

Assay: toxicity toward cultured mammalian cells – cell-based, plate reader, cherry-pick samples, cytotoxicity control, dose response (AID 504397)

With CN(C)CCN(C(=O)c1ccc2ccccc2c1)c1nc2ccc(F)cc2s1 as the compound, how does the outcome read?
Its outcome is “inactive”.

Which outcome does the source give for N/C(Cc1ccc([N+](=O)[O-])cc1)=N\OC(=O)c1ccc2ccccc2c1 here?
Its outcome is “inactive”.

With O=C(Nc1ccc2c(c1)CCC2)c1ccccc1Br as the compound, how does the outcome read?
The outcome was “inactive”.

For Cc1ccccc1NS(=O)(=O)c1ccc(C(=O)NCC(c2ccccc2)N(C)C)cc1 (stereo unspecified), which outcome is on record?
The outcome was “inactive”.

For CCn1cc(/C=C(\NC(=O)c2ccccc2)C(=O)N2CCOCC2)c2ccccc21, which outcome is on record?
Its outcome is “inactive”.

For O=C(CCNS(=O)(=O)c1ccc2[nH]c(=O)oc2c1)NCc1ccccc1, which outcome is on record?
The outcome was “inactive”.

For CS(=O)(=O)c1ccc(C(=O)OCC(=O)N(CCc2ccccc2)Cc2ccccc2)cc1, which outcome is on record?
The outcome was “inactive”.

With O=C(COC(=O)c1ccccc1Cc1ccccc1)NC1CCS(=O)(=O)C1 (stereo unspecified) as the compound, how does the outcome read?
The outcome was “inactive”.

With CCOC(=O)[C@@H]1[C@H]2COc3ccc(Br)cc3[C@@H]2N2C(=O)N(c3cccc(Cl)c3)C(=O)[C@]12C as the compound, how does the outcome read?
The outcome was “inactive”.

Which outcome does the source give for CCn1nnnc1SCC(=O)Nc1nc(C)c(C)s1 here?
Its outcome is “inactive”.

For CC(/C=N\NC(=O)CN1CCN(S(=O)(=O)c2ccc(C)cc2)CC1)=C\c1ccccc1, which outcome is on record?
Its outcome is “inactive”.

For O=[N+]([O-])c1ccc(-c2cnc(SC(c3ccccc3)c3ccccc3)[nH]2)cc1, which outcome is on record?
Its outcome is “inactive”.

For CCn1cc(/C=C(\NC(=O)c2ccccc2F)C(=O)N2CCOCC2)c2ccccc21, which outcome is on record?
The outcome was “inactive”.

With CN(C)CCCN(C(=O)c1cc(-c2cccs2)nc2ccccc12)c1nc2ccc(F)cc2s1 as the compound, how does the outcome read?
Its outcome is “inactive”.

With CC(C)c1c(C(=O)N/N=C/c2c[nH]c3ccccc23)nnn1-c1nonc1N as the compound, how does the outcome read?
Its outcome is “inactive”.

Which outcome does the source give for CC1CCN(Cc2c(C(=O)N/N=C/c3cccc(C(F)(F)F)c3)nnn2-c2nonc2N)CC1 here?
Its outcome is “inactive”.

Which outcome does the source give for CCOc1ccc(N(Cc2ccc(OC)cc2)C(=O)c2ccco2)cc1 here?
Its outcome is “inactive”.

For Cc1ccc2nc(N(CCN(C)C)C(=O)c3ccc4ccccc4c3)sc2c1, which outcome is on record?
The outcome was “inactive”.

For COc1ccc(-n2nc(C(=O)NCC(=O)N3CCC(C)CC3)c3ccccc3c2=O)cc1, which outcome is on record?
The outcome was “inactive”.

For CCn1cc(/C=C(\NC(=O)c2ccccc2Cl)C(=O)N2CCOCC2)c2ccccc21, which outcome is on record?
Its outcome is “inactive”.

Which outcome does the source give for Cc1ccc(OCCn2c3ccccc3n3nc(C)c(=O)nc23)cc1 here?
The outcome was “inactive”.

Which outcome does the source give for COc1ccc(C2Nc3ccccc3C(=O)N2Cc2ccccc2)cc1COc1ccccn1 (stereo unspecified) here?
Its outcome is “inactive”.

For COc1ccccc1N1CCN(c2ncc(C(=O)N3CCN(c4cccc(Cl)c4)CC3)c3ccccc23)CC1, which outcome is on record?
Its outcome is “inactive”.

With CCOc1ccc(-n2c(SCc3ccc([N+](=O)[O-])cc3)nnc2-c2ccc(OC)cc2)cc1 as the compound, how does the outcome read?
The outcome was “inactive”.

With Cc1ccc(N=Cc2c(O)n(C)c(=O)n(C)c2=O)nc1 as the compound, how does the outcome read?
The outcome was “inactive”.

Which outcome does the source give for CS(=O)(=O)Cc1ccc(C(=O)N(CCc2ccccc2)Cc2ccccc2)cc1 here?
Its outcome is “inactive”.

With Nc1nonc1-n1nnc(C(=O)N/N=C/c2ccoc2)c1CSc1ccccc1 as the compound, how does the outcome read?
Its outcome is “inactive”.

For O=C(c1cnc2n(c1=O)CCS2)N1CCN(C(c2ccccc2)c2ccc(Cl)cc2)CC1 (stereo unspecified), which outcome is on record?
The outcome was “inactive”.

With O=C(C(Cc1ccccc1)N1C(=O)c2ccccc2C1=O)N1c2ccccc2CCc2ccccc21 (stereo unspecified) as the compound, how does the outcome read?
Its outcome is “inactive”.

Which outcome does the source give for CN(C(=O)COC(=O)c1cn(-c2ccccc2)nc1-c1ccccc1)C1CCS(=O)(=O)C1 (stereo unspecified) here?
The outcome was “inactive”.

For CCCCNC(=S)N=Nc1c(O)n(Cc2ccccc2)c2ccccc12, which outcome is on record?
The outcome was “inactive”.
